Measured values as given in PubChem BioAssay (NCI).
Several values for one entry are separate records, joined by “and”; a condition that tells them apart may be missing. Equal entries are not always repeated. The panel holds about 83,000 compounds, 20% with a hit somewhere; the sample as a whole holds those more often.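 Plates (96-well) were seeded with cells, treated with compound at one concentration, and incubated for 48 hours before percent growth was determined.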 Activity calls are given as the source filed them. The calls were made as follows: active = growth percent below 10; inactive = the rest.

Legend:
Assay in all cases: NCI-60 one-dose screen, 48 h (100 = growth as untreated, 0 = no growth, -100 = all killed)
NCI-H226 lung = details: 10 µM
NCI-H322M lung = details: 10 µM
HOP-62 NSCLC = details: 10 µM
NCI-H460 lung = details: 10 µM
786-0 renal = details: 10 µM
COLO 205 colon = details: 10 µM
DU-145 prostate = details: 10 µM
SF-268 CNS = details: 10 µM
SF-295 CNS = details: 10 µM
SF-539 CNS = details: 10 µM
HCT-15 colon = details: 10 µM
SNB-75 CNS = details: 10 µM
SNB-19 CNS = details: 10 µM
U251 CNS = details: 10 µM
PC-3 prostate = details: 10 µM
EKVX NSCLC = details: 10 µM
UO-31 renal = details: 10 µM
ACHN renal = details: 10 µM
HL-60(TB) leukemia = details: 10 µM unless noted
CCRF-CEM leukemia = details: 10 µM

Measured: growth

CC1=C2C(=C[C@@](C)(COS(C)(=O)=O)[C@@H]2O)C(=O)[C@](C)(O)C12CC2
inactive: CCRF-CEM leukemia 11%
active: NCI-H226 lung -15.3% | NCI-H322M lung 4.33% | HOP-62 NSCLC 0.685% | NCI-H460 lung 7.36% | 786-0 renal 4.19% | COLO 205 colon -33.7% | DU-145 prostate 9.22% | SF-268 CNS 5.21% | SF-295 CNS -2.13% | SF-539 CNS -26.2% | HCT-15 colon 3.8% | SNB-75 CNS -74.6% | SNB-19 CNS 4.72% | U251 CNS 7.54% | PC-3 prostate 6.69% | EKVX NSCLC 4.37% | UO-31 renal -8.95% | ACHN renal -0.611% | HL-60(TB) leukemia -9.62%

CC1=C2C(=C[C@@](C)(COC(=O)c3ccc(S(=O)(=O)F)cc3)[C@@H]2O)C(=O)[C@](C)(O)C12CC2
active: NCI-H226 lung -24.4% | NCI-H322M lung -5.82% | HOP-62 NSCLC -17.7% | NCI-H460 lung -33.3% | 786-0 renal -37.7% | COLO 205 colon -58.5% | DU-145 prostate -20.4% | SF-268 CNS -12% | SF-295 CNS -5.19% | SF-539 CNS -67.8% | HCT-15 colon -20.2% | SNB-75 CNS -51.6% | SNB-19 CNS 3.51% | U251 CNS 1.04% | PC-3 prostate -3.96% | EKVX NSCLC -4.53% | UO-31 renal -21.4% | ACHN renal 0.0222% | CCRF-CEM leukemia 9.59%

COC1[C@@H]2C[C@H]3C(C)(C)O[C@@](C/C=C(/C)C(=O)O)(C2=O)[C@]32Oc3c(CC=C(C)C)c4c(c(O)c3C(=O)[C@H]12)C=CC(C)(C)O4 (stereo partly drawn)
inactive: NCI-H226 lung 23%
active: NCI-H322M lung -67% | HOP-62 NSCLC -24.8% | NCI-H460 lung -55.6% | 786-0 renal -50.8% | COLO 205 colon -72.1% | DU-145 prostate -97.2% | SF-268 CNS -45.5% | SF-295 CNS -55.2% | SF-539 CNS -23% | HCT-15 colon -43.1% | SNB-75 CNS -24.3% | SNB-19 CNS -69.5% | U251 CNS -91.1% | PC-3 prostate -18.4% | EKVX NSCLC -46.5% | UO-31 renal -69.6% | ACHN renal -71% | CCRF-CEM leukemia -1.89%

COC(=O)[C@H]1[C@@H](O)[C@@]2(O)c3c(OC)cc(OC)cc3O[C@@]2(c2ccc(OC)cc2)[C@@H]1c1ccccc1
active: NCI-H226 lung 3.03% | NCI-H322M lung -19% | HOP-62 NSCLC -11.6% | NCI-H460 lung 2.19% | 786-0 renal 0.303% | COLO 205 colon -71% | DU-145 prostate -9.42% | SF-268 CNS 0.0752% | SF-295 CNS -14.4% | SF-539 CNS -25.6% | HCT-15 colon -3.06% | SNB-75 CNS -6.18% | SNB-19 CNS -4.86% | U251 CNS -5.73% | PC-3 prostate -7.51% | EKVX NSCLC -5.16% | UO-31 renal -20.5% | ACHN renal -23% | HL-60(TB) leukemia -21.8% | CCRF-CEM leukemia 4.76%

C/C=C/CC(C)C(O)[C@H](NC(=O)[C@@H]1CCCN1C(=O)C(C)(C)NC(=O)CCCCCCC)C(=O)N[C@@](C)(CC)C(=O)N[C@@H](CCC(N)=O)C(=O)N[C@H](CCC(N)=O)C(=O)NC(C)(C)C(=O)NC(C)(C)C(=O)N[C@@H](CCC(N)=O)C(=O)N[C@H](CC(C)C)C(=O)N[C@H](CO)CC(C)C (stereo partly drawn)
103% (inactive) and -23.3% (active): CCRF-CEM leukemia
100% (inactive) and 5.16% (active): EKVX NSCLC
105% (inactive) and 6.63% (active): NCI-H226 lung
98.8% (inactive) and -22.2% (active): SF-295 CNS
107% (inactive) and -8.99% (active): SF-268 CNS
109% (inactive) and -30.3% (active): SNB-75 CNS
100% (inactive) and -45.7% (active): SF-539 CNS
101% (inactive) and -17.8% (active): U251 CNS
110% (inactive) and -35.4% (active): DU-145 prostate
118% (inactive) and -46.4% (active): COLO 205 colon
inactive: NCI-H322M lung 108% and 70% | HOP-62 NSCLC 95.9% and 14.5% | NCI-H460 lung 105% and 13.1% | 786-0 renal 103% and 39.8% | HCT-15 colon 100% and 22.1% | SNB-19 CNS 101% and 14% | PC-3 prostate 103% and 17.3% | UO-31 renal 96.7% and 16.1% | ACHN renal 103% and 32%
94.8% (inactive) and -6.76% (active): HL-60(TB) leukemia

COc1cc2c(O[C@@H]3OC[C@H](O)[C@H](O)[C@H]3O)c3c(c(-c4ccc5c(c4)OCO5)c2cc1OC)C(=O)OC3
inactive: NCI-H226 lung 80.7% | NCI-H322M lung 82% | HOP-62 NSCLC 59.1% | NCI-H460 lung 71.9% | 786-0 renal 78.9% | COLO 205 colon 11.6% | DU-145 prostate 53.2% | SF-268 CNS 66.7% | SF-295 CNS 40.5% | SF-539 CNS 53.6% | HCT-15 colon 70.3% | SNB-75 CNS 18% | SNB-19 CNS 97% | U251 CNS 54.8% | PC-3 prostate 67.1% | EKVX NSCLC 70% | UO-31 renal 82.2% | ACHN renal 67.6% | HL-60(TB) leukemia 32.6% | CCRF-CEM leukemia 46.6%

CC1=C(CN(O)C(N)=O)C2=C(C)C3(CC3)[C@@](C)(O)C(=O)C2=C1
inactive: SNB-19 CNS 16.2% | CCRF-CEM leukemia 94.7%
active: NCI-H226 lung -46.8% | NCI-H322M lung 5.16% | HOP-62 NSCLC -9% | NCI-H460 lung -11.2% | 786-0 renal -5.47% | COLO 205 colon -35.9% | DU-145 prostate -2.79% | SF-268 CNS -14.7% | SF-295 CNS -11.4% | SF-539 CNS -46.1% | HCT-15 colon 0.564% | SNB-75 CNS -52.8% | U251 CNS 4.97% | PC-3 prostate 2.36% | EKVX NSCLC -24.1% | UO-31 renal -31.8% | ACHN renal -14.4% | HL-60(TB) leukemia -28.2%

CC1=C(CN(O)C(N)=O)C2=C(C)C3(CC3)[C@](C)(O)C(=O)C2=C1
inactive: NCI-H226 lung 105% | NCI-H322M lung 26.8% | HOP-62 NSCLC 11.4% | 786-0 renal 14.9% | DU-145 prostate 10% | SF-268 CNS 13.6% | SNB-19 CNS 32.5% | U251 CNS 23.8%
active: NCI-H460 lung 1.16% | COLO 205 colon -11.9% | SF-295 CNS 0.35% | SF-539 CNS -1.94% | HCT-15 colon 1.38% | SNB-75 CNS -22.2% | PC-3 prostate 8.93% | EKVX NSCLC 8.16% | UO-31 renal -20.3% | ACHN renal -5.65% | HL-60(TB) leukemia -16.6% | CCRF-CEM leukemia 1.19%

COc1cccc2c1cc([N+](=O)[O-])c1c(C(=O)O)cc3c(c12)OCO3
inactive: NCI-H226 lung 104% | NCI-H322M lung 115% | HOP-62 NSCLC 113% | NCI-H460 lung 105% | 786-0 renal 109% | COLO 205 colon 18.1% | DU-145 prostate 112% | SF-268 CNS 108% | SF-295 CNS 101% | SF-539 CNS 106% | HCT-15 colon 99.9% | SNB-75 CNS 96.2% | SNB-19 CNS 102% | U251 CNS 103% | PC-3 prostate 95.6% | EKVX NSCLC 97% | UO-31 renal 85.1% | ACHN renal 101% | HL-60(TB) leukemia 105% | CCRF-CEM leukemia 96.6%

CC1=C2C(=O)[C@](C)(CO)C=C2C(=O)[C@](C)(O)C12CC2
active: NCI-H460 lung 5.34% | 786-0 renal 5.58% | COLO 205 colon -12.1% | DU-145 prostate 7.23% | SF-295 CNS 6.45% | SF-539 CNS 4.6% | HCT-15 colon -9.55% | U251 CNS 8.4% | UO-31 renal -20.7% | ACHN renal -21.9% | HL-60(TB) leukemia -21.6%
inactive: NCI-H226 lung 74.7% | NCI-H322M lung 61.6% | HOP-62 NSCLC 22% | SF-268 CNS 10.5% | SNB-75 CNS 38.9% | SNB-19 CNS 60.2% | PC-3 prostate 21.6% | EKVX NSCLC 64.7% | CCRF-CEM leukemia 13.9%

C/C=C/CC(C)C(O)[C@H](NC(=O)[C@@H]1CCCN1C(=O)C(C)(C)NC(=O)CCCCCCCCC)C(=O)NC(C)(C)C(=O)N[C@@H](CCC(N)=O)C(=O)N[C@H](CCC(N)=O)C(=O)NC(C)(C)C(=O)NC(C)(C)C(=O)N[C@@H](CCC(N)=O)C(=O)N[C@H](CC(C)C)C(=O)N[C@H](CO)CC(C)C (stereo partly drawn)
20.7% (inactive) and -41.7% (active): HOP-62 NSCLC
active: COLO 205 colon -82.7% and -41.1% | DU-145 prostate -71% and -43.1% | SF-268 CNS -14.2% and -46.2% | SF-295 CNS -20.9% and -75.3% | SF-539 CNS -33.1% and -100% | HCT-15 colon 4.12% and 4.44% | SNB-75 CNS -15.2% and -83.2% | U251 CNS 0.668% and -89.7% | HL-60(TB) leukemia -52.1% and -47.2% | CCRF-CEM leukemia -12.7% and -38.8%
15.8% (inactive) and -29.7% (active): PC-3 prostate
14.5% (inactive) and -95.4% (active): SNB-19 CNS
43.7% (inactive) and -32% (active): ACHN renal
24.6% (inactive) and -36.3% (active): NCI-H226 lung
39.9% (inactive) and -7.7% (active): NCI-H322M lung
22.6% (inactive) and -41.8% (active): EKVX NSCLC
14.2% (inactive) and -83.8% (active): 786-0 renal
17.1% (inactive) and -70% (active): NCI-H460 lung
39.7% (inactive) and -38.5% (active): UO-31 renal

N#Cc1c(-n2c(Br)c(Br)c3cc(Br)ccc32)[nH]c2c(Br)cc(Br)cc12
inactive: DU-145 prostate 17% | SNB-19 CNS 15% | CCRF-CEM leukemia 13.2%
active: NCI-H226 lung -20.5% | NCI-H322M lung 0.977% | HOP-62 NSCLC -50.9% | NCI-H460 lung -2.03% | 786-0 renal -19.1% | COLO 205 colon -89.6% | SF-268 CNS 9.61% | SF-295 CNS -67% | SF-539 CNS 6.25% | HCT-15 colon -27% | SNB-75 CNS -9.71% | U251 CNS 2.86% | PC-3 prostate -8.16% | EKVX NSCLC 3.62% | UO-31 renal 1.66% | ACHN renal 1.41% | HL-60(TB) leukemia 1.07%
